rCAG binder: binds r(CAG) RNA repeats; AID 651821; r(CAG) RNA repeat, TO-PRO-1 dye displacement fluorescence; inhibition, % at 3 µM; 370,000 tested, 1.3% active;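 active means inhibition above the plate cutoff, the mean of all test compounds on that plate plus 3 SD, cut at about 35% in these data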;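 further: higher means more dye released from RNA so lower well fluorescence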
DSG3 Ab inh: blocks pemphigus antibody binding to human desmoglein-3 | binding (percent of control), % at 10 µM | DSG3-coupled beads, scFv-anti-DSG3-GFP binding, flow cytometry; stronger effect = lower value | AID 588358 | 310,000 tested, 0.48% active;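 active means binding more than 3 SD below its plate's average and above zero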;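 further: hits lower antibody fragment binding to DSG3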
Target sequence (P32926 whole entry, looked up, the tested form may be a part): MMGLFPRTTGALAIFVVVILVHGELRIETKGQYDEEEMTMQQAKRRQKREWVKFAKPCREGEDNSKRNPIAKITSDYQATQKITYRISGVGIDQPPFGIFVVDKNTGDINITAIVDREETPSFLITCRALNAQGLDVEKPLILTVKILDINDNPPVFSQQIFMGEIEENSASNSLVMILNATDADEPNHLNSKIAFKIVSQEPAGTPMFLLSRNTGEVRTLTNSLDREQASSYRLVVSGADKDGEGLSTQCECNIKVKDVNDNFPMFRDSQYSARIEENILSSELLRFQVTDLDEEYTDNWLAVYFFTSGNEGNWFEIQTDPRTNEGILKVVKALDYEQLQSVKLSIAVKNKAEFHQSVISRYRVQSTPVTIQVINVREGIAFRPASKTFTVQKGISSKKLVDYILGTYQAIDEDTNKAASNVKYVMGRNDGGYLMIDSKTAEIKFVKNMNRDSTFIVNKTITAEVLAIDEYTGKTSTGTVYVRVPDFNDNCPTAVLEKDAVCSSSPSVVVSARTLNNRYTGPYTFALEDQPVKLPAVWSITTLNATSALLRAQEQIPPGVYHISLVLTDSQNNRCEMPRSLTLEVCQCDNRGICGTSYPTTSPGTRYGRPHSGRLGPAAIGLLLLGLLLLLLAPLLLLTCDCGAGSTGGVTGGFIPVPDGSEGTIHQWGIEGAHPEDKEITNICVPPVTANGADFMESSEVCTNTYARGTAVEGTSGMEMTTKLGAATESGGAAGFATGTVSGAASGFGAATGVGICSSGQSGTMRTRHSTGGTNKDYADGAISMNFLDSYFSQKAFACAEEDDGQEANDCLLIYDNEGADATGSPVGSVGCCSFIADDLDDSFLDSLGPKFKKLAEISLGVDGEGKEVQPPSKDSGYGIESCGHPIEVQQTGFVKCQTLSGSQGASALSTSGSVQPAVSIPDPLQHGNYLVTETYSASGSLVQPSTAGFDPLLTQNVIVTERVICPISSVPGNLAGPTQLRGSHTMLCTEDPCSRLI
DAGLB inh: diacylglycerol lipase beta (human) inhibition; HEK293T DAGLB membrane lysate, EnzChek fluorogenic substrate; inhibition, % at 5.17 µM; 340,000 tested, 0.059% active; in the data active means inhibition above about 34%
MsrA act: bovine methionine sulfoxide reductase A activation; purified bovine MsrA, absorbance read-out; activation, % at 10.6 µM; 360,000 tested, 0.3% active; AID 602163; in the data active means activation above about 7.5%
MsrA inh: bovine MsrA inhibition. purified bovine MsrA, absorbance read-out. 360,000 tested, 0.75% active. inhibition, % at 15.5 µM
NadD inh: inhibitors of Staphylococcus aureus NadD. 360,000 tested, 0.78% active. purified NadD enzyme, colorimetric absorbance read-out. inhibition, % at 20 µM; in the data active means inhibition above about 26%
MsrA conf: confirmation of bovine MsrA inhibitors; AID 651822; shares compounds with MsrA inh; purified bovine MsrA, absorbance read-out; 2,300 tested, 41% active; inhibition, % at 15.5 µM;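 further: coupled to thioredoxin reductase with NADPH and selenocystamine and DMSO as substrate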
Numbers stand for hits; n = inactive; u = inconclusive; x = no result shown. Sampled rows, rich in hits. Any-hit rate of the full collection: about 3.2%. Unless noted, no stated cut-off is given here; in the data, active means inhibition above about 4.5%; inactive means the rest.

SMILES	rCAG binder	DSG3 Ab inh	DAGLB inh	MsrA act	MsrA inh	NadD inh	MsrA conf
CNC(=S)NNC(=O)c1oc2nc(-c3ccccc3)cc(C)c2c1N	n	n	n	n	n	n	x
C=CCN1N=C(/C=C/c2ccc(OC)cc2)CCC1=O	n	n	n	n	7.8	n	4.6
O=C1C=C(c2ccc(O)cc2)C[C@@H](c2ccc3c(c2)OCO3)C1	n	n	n	n	6.8	n	n
O=C(O)CC1S/C(=N\N=C2\C(=O)Nc3ccccc32)N(c2ccc(O)cc2)C1=O (stereo unspecified)	n	n	n	n	5.9	n	n
C=CCn1c(COc2ccc(C)cc2)nnc1SCC(=O)Nc1cc(Cl)cc(Cl)c1	n	x	x	x	x	x	x
CCN(CC)S(=O)(=O)c1ccc(N/N=C/c2cccnc2)nc1	n	n	n	n	5.8	n	4.7
OC[C@@H]1CN(Cc2ccc3c(c2)OCO3)C[C@H](n2cnc3c(NC4CC4)ncnc32)O1	n	x	x	n	n	n	x
CNS(=O)(=O)c1cccc(C(=O)OCC(=O)Nc2ccc(OC)cc2[N+](=O)[O-])c1	n	n	n	n	6.0	n	n
CC(=O)N1CCN(C2=NC(=O)C(=C3CCCCC3)S2)CC1	n	u	n	n	n	n	x
CN(CCc1ccccn1)C(=O)c1cc2ccccn2n1	n	x	x	x	x	x	x
O=C(O)[C@H](Cc1ccccc1)Nc1ccc([N+](=O)[O-])cn1	n	n	n	n	4.8	n	n
O=c1[nH]nc(N/N=C/c2ccccc2OC(F)F)c(=O)[nH]1	n	n	n	n	5.0	n	n
O=C(NC1CCCC1)c1ccc(Cn2c(=O)[nH]c3ccsc3c2=O)cc1	n	n	n	n	n	n	x
O=C(N/N=C/C=C/c1ccccc1)c1cccnc1	n	n	n	n	5.3	n	4.9
COC(=O)c1cccc(Cn2c(Cl)c(/C=N/Nc3ccccc3C)sc2=O)c1	n	n	n	n	n	n	x
CCn1c(O)c(C=C2N=c3ccccc3=N2)sc1=S	n	n	n	n	n	n	x
CC(C)c1ccc(Nc2c([N+](=O)[O-])c(=O)n(C)c3ccccc23)cc1	n	n	n	n	n	n	x
CC(=O)N1CCN(C2=NC(=O)/C(=C\c3cccs3)S2)CC1	n	n	n	n	n	n	x
CC(=O)c1c(C)[nH]c(C2=NNC(=NCc3ccccc3)SC2)c1C	n	n	n	n	5.0	n	n
CCOC(=O)C1CCCN(C(=O)c2cnn3c(C(F)F)cc(-c4ccc(C)cc4)nc23)C1 (stereo unspecified)	n	n	n	n	29	n	23
COC(=O)C1CN(CC(C)C)CCS(=O)(=O)N1Cc1ccc(Cl)cc1 (stereo unspecified)	n	x	x	x	x	x	x
C[C@H]1CN([C@@H](C)CO)C(=O)CCCn2nncc2CO[C@H]1CN(C)C(=O)NC1CCCCC1	n	n	n	n	n	n	x
O=C(c1ccc(CSc2ccc(Cl)cc2)o1)N1CCOCC1	n	x	x	n	n	n	x
Cc1ccc(/C=C2\SC(N3CCCCC3)=NC2=O)cc1	n	n	n	n	5.0	n	4.8
COc1ccc(N2CCN(S(=O)(=O)CCNC(=O)COc3ccccc3)CC2)cc1	n	n	n	n	n	n	x
SMILES	rCAG binder	DSG3 Ab inh	DAGLB inh	MsrA act	MsrA inh	NadD inh	MsrA conf
O=C(NCCc1c[nH]c2ccccc12)OCc1cn(Cc2cccc(F)c2)nn1	n	x	x	x	x	x	x
O=[N+]([O-])c1ccc(N2CCN(S(=O)(=O)c3ccccc3)CC2)cc1NCc1cccnc1	n	n	n	n	9.1	n	n
CCOc1cc(/C=N/NC(=O)C(=O)N/N=C/c2ccc(O)c(OCC)c2)ccc1O	n	n	n	n	5.5	n	n
CN(C)c1ccc(/C=N/NC(N)=S)cc1[N+](=O)[O-]	n	n	n	n	10	n	7.1
O=S1(=O)c2ccc(N3CC[C@H](O)C3)cc2O[C@H]2CCN1C2	n	x	x	x	x	x	x
CC(/C=C/C=C/c1ccccc1)=N\NC(=O)c1cccnc1	n	n	n	n	7.6	n	4.5
CCCNC(=S)N(Cc1ccccc1)Cc1nc2ccccc2c(=O)[nH]1	n	n	n	n	47	n	n
Cc1cccc2cc3c(N)c(C(=O)Nc4ccc(N5CCOCC5)cc4)sc3nc12	n	n	n	n	n	n	x
CC(=O)Nc1ccc(/C=N\NC(=O)c2cccc(S(=O)(=O)N(C)C)c2)cc1	n	x	x	x	x	x	x
COc1cc(-c2nc3ccccn3c2/N=C/c2cc(OC)c(O)cc2Cl)ccc1O	n	u	n	n	4.7	n	n
CCOc1ccccc1N(CC(=O)Nc1ccc(OC)c(OC)c1)S(=O)(=O)c1ccccc1	n	n	n	n	n	n	x
Cn1cnc([N+](=O)[O-])c1S(=O)(=O)Oc1cccc2ccccc12	n	n	n	n	14	n	7.1
COc1cc(C(O)c2nc(-c3ccc(N(C)C)cc3)cs2)ccc1F (stereo unspecified)	x	x	x	n	x	n	x
O=C(COc1ccc(Br)cc1)NNC(=O)Cc1ccc(S(=O)(=O)N2CCOCC2)s1	n	n	n	n	n	n	x
O=C(N/C=N/OCc1ccc(Cl)cc1Cl)NOCc1ncc(C(F)(F)F)cc1Cl	n	n	n	n	15	n	11
COc1cc(/C=N/Nc2ncnc3sc4c(c23)CCC4)ccc1O	n	n	n	n	5.5	n	n
Cc1ccccc1Cn1cc(CN2[C@@H](Cc3ccccc3)COc3cc(Br)ccc3S2(=O)=O)nn1	n	x	x	x	x	x	x
COc1ccc(/C(C)=N\Nc2nc(-c3ccc(Cl)cc3)cc(C(F)(F)F)n2)cc1OC	n	n	n	n	n	n	x
Cc1ccc(C2=CCN(C)C(=O)N2c2ccccc2)cc1	n	x	x	x	x	x	x
Nn1c(SCC(=O)Nc2ccc(S(=O)(=O)Nc3nccs3)cc2)nnc1-c1ccco1	n	x	x	x	x	x	x
CCN(CC)C(=O)CSc1nnc(-c2ccc(C(C)(C)C)cc2)n1-c1ccc(Cl)cc1	n	x	x	x	x	x	x
CCOC(=O)/C(=C/c1c[nH]c2ccccc12)NC(C)=O	n	n	n	n	5.0	n	n
S=c1[nH]nc(COc2ccccc2)n1/N=C/c1cccnc1	n	n	n	n	n	n	x
S=C(NCCCN1CCOCC1)NN=C1c2ccccc2-c2ccccc21	n	n	n	n	n	n	x
CCCC1=[N+](CC(=O)c2ccccc2)CCn2c(C)ccc21	n	x	n	n	5.2	n	4.6
SMILES	rCAG binder	DSG3 Ab inh	DAGLB inh	MsrA act	MsrA inh	NadD inh	MsrA conf
COC(=O)CSc1nc2sc3c(c2c(=O)n1-c1ccccc1)CCN(C)C3	n	n	n	n	4.7	n	n
COc1ccc(-c2cc(=O)oc3c(C)c(O)ccc23)cc1	n	n	n	n	12	n	n
COC(=O)[C@@]12C[C@@H](CC(=O)NCc3ccc(OC)c(OC)c3)C(=O)N(Cc3ccccc3)C1=CCC(C)(C)C2	n	x	x	x	n	x	x
CCOC(=O)c1cc2c(=O)n3ccccc3nc2n(Cc2ccco2)c1=NC(=O)c1ccccc1OC	n	x	n	n	n	n	x
O=C(N/N=C/C(Cl)=C/c1ccccc1)c1ccncc1	n	n	x	n	4.9	n	n
Cc1c(CCC(=O)N[C@@H](C)C(=O)O)c(=O)oc2cc3oc4c(c3cc12)CCCC4	n	n	n	n	n	n	x
NC1=NC(=O)C(=Cc2ccccc2)S1	n	n	n	n	n	n	x

Bioassay records (PubChem BioAssay)
